Measured values taken from the antibiotic and cytotoxicity screens of Wong et al. (2023).
About 3,300 (8.5%) of roughly 39,000 compounds were called active. What follows is part of a selection rich in actives, with near analogues and random picks from the rest.

System: HepG2
Assay: cytotoxicity call (relative viability < 0.9)
Conditions: 10 µM

SMILES | cytotoxicity call
COc1ccccc1S(=O)(=O)N[C@@H]1CC[C@@H](CCNC(=O)C2CC2)O[C@H]1CO | inactive
C[C@H]1CN([C@@H](C)CO)C(=O)c2cccc(NC(=O)Nc3ccc(F)cc3)c2O[C@@H]1CN(C)Cc1ccc(C(F)(F)F)cc1 | inactive
COc1ccc(S(=O)(=O)Nc2ccc3c(c2)C(=O)N([C@H](C)CO)C[C@@H](C)[C@H](CN(C)C(=O)Nc2ccc(C(F)(F)F)cc2)OCCCC[C@@H](C)O3)cc1 | inactive
C[C@H](CO)N1C[C@H](C)[C@@H](CN(C)C(=O)C2CC2)Oc2ncc(-c3ccc(C(=O)N(C)C)cc3)cc2C1=O | inactive
C[C@H](CO)N1C[C@H](C)[C@H](CN(C)C(=O)Nc2ccc(C(F)(F)F)cc2)Oc2c(NC(=O)C3CCCCC3)cccc2C1=O | active
CC(C)NC(=O)N(C)C[C@@H]1Oc2ccc(NC(=O)Nc3ccc4c(c3)OCO4)cc2C(=O)N([C@@H](C)CO)C[C@@H]1C | active
C[C@H]1CN([C@@H](C)CO)C(=O)c2ccccc2-c2ccccc2CO[C@H]1CN(C)C(=O)Nc1ccc(F)cc1 | inactive
Cc1noc(C)c1NC(=O)Nc1cccc2c1O[C@@H](CN(C)Cc1ccc(Cl)c(Cl)c1)[C@@H](C)CN([C@H](C)CO)C2=O | inactive
CO[C@@H]1CN(C)C(=O)c2cc(NS(C)(=O)=O)ccc2OC[C@@H](C)N(C(=O)c2ccc3c(c2)OCO3)C[C@@H]1C | inactive
C[C@@H]1CN([C@@H](C)CO)C(=O)c2cc(NC(=O)CCCCCC(=O)Nc3ccccc3N)ccc2O[C@H]1CN(C)S(=O)(=O)c1cn(C)cn1 | inactive
C[C@@H]1CN([C@H](C)CO)C(=O)c2cc(NC(=O)Cn3cnnn3)ccc2O[C@@H]1CN(C)C(=O)Nc1ccc(F)cc1 | inactive
C[C@@H]1CN([C@@H](C)CO)C(=O)c2cc(NS(=O)(=O)c3ccccc3)ccc2O[C@@H](C)CCCCO[C@@H]1CN(C)C(=O)Nc1ccc2c(c1)OCO2 | inactive
C[C@@H]1CCCCO[C@H](CN(C)S(=O)(=O)c2ccc(Cl)cc2)[C@H](C)CN([C@@H](C)CO)C(=O)c2cc(NC(=O)NC3CCCCC3)ccc2O1 | inactive
COc1ccc2c3c([nH]c2c1)[C@@H](CO)N(C[C@]13CCN(CC1)Cc1ccccc1)S(=O)(=O)c1cn(cn1)C | inactive
C[C@H](CO)N1C[C@H](C)[C@@H](CN(C)C(=O)Nc2cccc3ccccc23)Oc2c(NS(=O)(=O)c3ccc(F)cc3)cccc2C1=O | inactive
C[C@H](CO)N1C[C@H](C)[C@H](CN(C)Cc2ccc(C(F)(F)F)cc2)Oc2ccc(NC(=O)Nc3ccc(C(F)(F)F)cc3)cc2C1=O | active
C[C@H]1CN([C@@H](C)CO)C(=O)c2cc(NC(=O)Cc3ccccc3)ccc2O[C@@H]1CN(C)C(=O)Nc1ccc(C(F)(F)F)cc1 | inactive
O=C(O)CC(O)(CC(=O)O)C(=O)O [listing 1 of 2 here] | inactive
CC1(O)CCC(C(C)(C)O)CC1.O (centres undefined) | inactive
C[C@H]1CN([C@@H](C)CO)C(=O)c2cccc(NC(=O)Nc3ccc(C(F)(F)F)cc3)c2O[C@@H]1CN(C)Cc1ccc(Oc2ccccc2)cc1 | inactive
C=CCC[C@H](Cc1ccc(F)cc1)C(=O)O[C@H](CNC(=O)[C@@H](CC=C)CC(=O)N(CCO)Cc1ccccc1)c1ccccc1 | inactive
Cc1ccc(S(=O)(=O)N(C)C[C@H]2Oc3ccc(NS(=O)(=O)c4c(C)noc4C)cc3C(=O)N([C@H](C)CO)C[C@@H]2C)cc1 | inactive

SMILES | cytotoxicity call
CC[C@H](C)[C@H](N)C1=N[C@H](C(=O)N[C@@H](CC(C)C)C(=O)N[C@H](CCC(=O)O)C(=O)N[C@H](C(=O)N[C@H]2CCCCNC(=O)[C@H](CC(N)=O)NC(=O)[C@@H](CC(=O)O)NC(=O)[C@H](Cc3cnc[nH]3)NC(=O)[C@@H](Cc3ccccc3)NC(=O)[C@H]([C@@H](C)CC)NC(=O)[C@@H](CCCN)NC2=O)[C@@H](C)CC)CS1 | inactive
C[C@H](CO)N1C[C@H](C)[C@@H](CN(C)S(=O)(=O)c2ccc3ccccc3c2)OCc2cnnn2CCCC1=O | inactive
C[C@@H]1CN([C@H](C)CO)C(=O)c2cc(-c3cccnc3)cnc2O[C@@H]1CN(C)Cc1ccc(-c2ccccc2)cc1 | inactive
C[C@@H]1O[C@@H](O[C@H]2[C@H](Oc3cc(O)c(C(=O)CCc4ccc(O)cc4)c(O)c3)O[C@H](CO)[C@@H](O)[C@@H]2O)[C@H](O)[C@H](O)[C@H]1O | inactive
CN1CCC(=C2c3ccccc3Sc3ccccc32)CC1.O=C(O)C=CC(=O)O | active
Cc1noc(C)c1S(=O)(=O)N(C)C[C@H]1Oc2ccc(NS(=O)(=O)c3cccs3)cc2CC(=O)N([C@@H](C)CO)C[C@H]1C | inactive
Cc1noc(C)c1S(=O)(=O)N(C)C[C@@H]1OCCCC[C@@H](C)Oc2ccc(NC(=O)Nc3ccccc3)cc2C(=O)N([C@H](C)CO)C[C@@H]1C | inactive
C[C@@H]1CN([C@H](C)CO)C(=O)Cc2cc(NC(=O)Nc3ccc(C(F)(F)F)cc3)ccc2O[C@H]1CN(C)C(=O)Nc1ccc(C(F)(F)F)cc1 | inactive
COc1ccc(S(=O)(=O)N(C)C[C@@H]2Oc3ccc(NS(=O)(=O)c4ccccc4)cc3C(=O)N([C@@H](C)CO)C[C@@H]2C)cc1 | inactive
COc1ccc(S(=O)(=O)Nc2ccc3c(c2)C(=O)N([C@@H](C)CO)C[C@H](C)[C@@H](CN(C)C(=O)Nc2cccc4ccccc24)O3)cc1 | inactive
C[C@@H]1CN([C@H](C)CO)C(=O)c2cc(NC(=O)CCCCCC(=O)Nc3ccccc3N)ccc2O[C@@H]1CN(C)Cc1ccc(C(F)(F)F)cc1 | inactive
C[C@H]1CN([C@@H](C)CO)C(=O)c2cccc(NS(=O)(=O)c3cccs3)c2O[C@@H]1CN(C)CC1CC1 | inactive
COc1ccc(CN(C)C[C@@H]2OCCCC[C@@H](C)Oc3ccc(NS(=O)(=O)c4ccc(Cl)cc4)cc3C(=O)N([C@H](C)CO)C[C@@H]2C)cc1 | inactive
O=C(O)CC(O)(CC(=O)O)C(=O)O [listing 2 of 2 here] | inactive
COc1ccccc1C#Cc1ccc2c(c1)O[C@@H](CN(C)Cc1cccnc1)[C@@H](C)CN([C@@H](C)CO)S2(=O)=O | active
C[C@@H]1CCCCO[C@H](CN(C)C(=O)Nc2ccc3c(c2)OCO3)[C@H](C)CN([C@@H](C)CO)C(=O)c2cc(NC(=O)CCC(F)(F)F)ccc2O1 | inactive
C[C@@H]1CN([C@H](C)CO)C(=O)c2cc(NC(=O)Nc3ccc(F)cc3)ccc2O[C@@H](C)CCCCO[C@H]1CN(C)S(=O)(=O)c1ccccc1 | inactive
C[C@H]1CN([C@@H](C)CO)C(=O)c2cccc(NC(=O)Nc3ccccc3)c2O[C@@H]1CN(C)Cc1ccc(C(F)(F)F)cc1 | inactive
C[C@@H]1CN([C@@H](C)CO)C(=O)c2cc(NS(=O)(=O)c3ccc(F)cc3)ccc2O[C@@H]1CN(C)S(=O)(=O)c1cccs1 | inactive
C[C@@H]1CCCCO[C@@H](CN(C)S(=O)(=O)c2ccc(Cl)cc2)[C@H](C)CN([C@H](C)CO)C(=O)c2cc(NC(=O)Cc3ccccc3)ccc2O1 | active
C[C@@H]1CCCCO[C@H](CN(C)C(=O)Nc2ccc(F)cc2)[C@@H](C)CN([C@@H](C)CO)C(=O)c2cc(NC(=O)NC3CCCCC3)ccc2O1 | inactive
COc1ccc(NC(=O)N(C)C[C@H]2Oc3c(NS(=O)(=O)c4cn(C)cn4)cccc3C(=O)N([C@@H](C)CO)C[C@H]2C)cc1 | inactive
